Inconclusive results are not listed. Entries that show only a call come without a potency. More than one record can exist for a structure, and the calls need not agree. Active and inactive are the calls of the source. The call rests on the fitted dose curve.
Experiments:
[1] = molecular target: Acetylcholinesterase (Homo sapiens) (UniProt P22303); assay: Acetylcholinesterase (AChE) small molecule antagonists: colormetric cell-based qHTS assay (AID 1347395); further: nearly all actives have a fitted effect of over 30% in size; further: potency means the concentration at half of the fitted maximal effect
Summary of the method: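 Quantitative HTS in attached SH-SY5Y cells: 30 min compound exposure, then 90 min with acetylthiocholine and DTNB at 37 C; colour from thiocholine reports AChE activity.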

[2] = molecular target: Acetylcholinesterase (Homo sapiens) (UniProt P22303); assay: Acetylcholinesterase (AChE) small molecule antagonists: enzyme-based qHTS assay (AID 1347397); details: Potency: AChE enzyme activity inhibition; outcome: AChE enzyme activity inhibition; further: nearly all actives have a fitted effect of over 55% in size; further: potency means the concentration at half of the fitted maximal effect
Summary of the method: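 First, recombinant human AChE (50 mU/mL as dispensed) received test compound or DMSO. Second, plates stood 30 min at room temperature. Third, DTNB and acetylthiocholine were added, followed by 10 min at room temperature and colorimetric detection.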

[3] = molecular target: Acetylcholinesterase (Homo sapiens) (UniProt P22303); assay: Acetylcholinesterase (AChE) small molecule antagonists: fluorescence cell-based qHTS assay (AID 1347398); details: Potency: AChE activity; outcome: AChE activity; further: nearly all actives have a fitted effect of over 50% in size; further: potency means the concentration at half of the fitted maximal effect
Summary of the method: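 Homogeneous quantitative HTS format. SH-SY5Y cells seeded at 2,000 per well settle overnight at 37 C. Compound pretreatment runs 30 min (37 C, 5% CO2); substrate/probe mix then reacts 40 min at RT before reading 490/520 nm.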

[4] = molecular target: Acetylcholinesterase (Homo sapiens) (UniProt P22303); assay: Acetylcholinesterase (AChE) small molecule antagonists: enzyme-based qHTS assay with human liver microsomes (AID 1347399); details: Potency: qHTS inhibition; outcome: qHTS inhibition; further: nearly all actives have a fitted effect of over 60% in size
Summary of the method: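 Recombinant human AChE (50 mU/mL in the enzyme mix) and human liver microsomes (0.25 mg/mL final) were preincubated with compound and NADPH (0.25 mg/mL final) for 30 min at 37 C. Acetylthiocholine/DTNB was then added; thiocholine was read colorimetrically after 10 min at room temperature.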

Chain of Acetylcholinesterase (Homo sapiens) (P22303 whole entry, looked up): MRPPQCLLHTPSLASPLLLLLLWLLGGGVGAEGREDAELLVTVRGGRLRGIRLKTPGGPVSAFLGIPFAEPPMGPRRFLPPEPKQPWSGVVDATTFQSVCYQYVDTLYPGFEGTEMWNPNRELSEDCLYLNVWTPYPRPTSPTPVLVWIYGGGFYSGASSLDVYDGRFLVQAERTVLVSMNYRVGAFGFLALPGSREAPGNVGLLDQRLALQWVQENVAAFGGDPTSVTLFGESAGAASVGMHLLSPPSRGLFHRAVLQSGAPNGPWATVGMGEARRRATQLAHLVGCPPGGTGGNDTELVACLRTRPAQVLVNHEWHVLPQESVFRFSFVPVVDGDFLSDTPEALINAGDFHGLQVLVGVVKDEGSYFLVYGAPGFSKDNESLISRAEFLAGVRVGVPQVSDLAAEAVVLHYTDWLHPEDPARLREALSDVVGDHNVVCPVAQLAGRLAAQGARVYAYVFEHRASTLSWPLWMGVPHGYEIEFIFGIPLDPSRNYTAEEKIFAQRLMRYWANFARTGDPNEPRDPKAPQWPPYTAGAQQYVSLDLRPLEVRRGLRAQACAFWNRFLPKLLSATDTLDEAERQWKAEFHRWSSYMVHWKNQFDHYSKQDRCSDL

Structure (SMILES)	Potency [1]	Potency [2]	Potency [3]	Potency [4]
Nc1cc([N+](=O)[O-])ccc1O	inactive	inactive	inactive	inactive
CCCCCCCCCCCCCCBr	inactive	inactive	inactive	inactive
CC(=O)N[C@@H](Cc1ccc(O)cc1)C(=O)O	inactive	inactive	inactive	inactive
OCCN1CCN(CCO)CC1	inactive	inactive	inactive	inactive
CNC(=S)NN	inactive	inactive	inactive	inactive
CC(C)OC(=O)OCOP(=O)(CO[C@H](C)Cn1cnc2c(N)ncnc21)OCOC(=O)OC(C)C	inactive	inactive	inactive	inactive
CC(=O)Oc1ccc(C2(c3ccc(OC(C)=O)cc3)Oc3ccccc3NC2=O)cc1	inactive	inactive	inactive	inactive
O=c1[nH]cnc2c1ncn2[C@H]1CC[C@@H](CO)O1	inactive	inactive	inactive	inactive
CC(C)(C)NCCO	inactive	inactive	inactive	inactive
Nc1ccc(S(=O)(=O)NC(=O)c2ccccc2)cc1	inactive	inactive	inactive	inactive
Cc1ccc(C(C)C)c(O)c1	inactive	inactive	inactive	inactive
Cc1onc(-c2ccccc2)c1C(=O)Cl	inactive	inactive	inactive	inactive
CCCC(C)C	inactive	inactive	inactive	inactive
CC(=O)NCCCS(=O)(=O)O	inactive	inactive	inactive	inactive
O=C(O)c1ccccc1Cl	inactive	inactive	inactive	inactive
O=C1Nc2ccccc2C1=O	inactive	inactive	inactive	inactive
COC(=O)c1ccc(C(=O)OC)cc1	inactive	inactive	inactive	inactive
CC(=O)CC(=O)Nc1ccccc1	inactive	inactive	inactive	inactive
[Cl][Dy]([Cl])[Cl]	inactive	inactive	inactive	inactive
CC(C)C(=O)Nc1cccc(C(F)(F)F)c1	inactive	inactive	inactive	inactive

Structure (SMILES)	Potency [1]	Potency [2]	Potency [3]	Potency [4]
CC(=O)CC/C=C(\C)CC/C=C(\C)CC/C=C(\C)CCC=C(C)C	inactive	inactive	inactive	inactive
Cc1nc2sccn2c(=O)c1CCN1CCC(=C(c2ccc(F)cc2)c2ccc(F)cc2)CC1	30.9 µM (active)	38.9 µM (active)	15.5 µM (active)	inactive
C1CCCCC1	inactive	inactive	inactive	inactive
CCc1cccc2c3c([nH]c12)C(CC)(CC(=O)O)OCC3 (stereo not given)	inactive	inactive	inactive	inactive
C=C1CC[C@H](O)C/C1=C\C=C1/CCC[C@]2(C)[C@@H]([C@H](C)CCCC(C)C)CC[C@@H]12	inactive	inactive	inactive	inactive
Cc1cc(Cl)c(C)cc1Cl	inactive	inactive	inactive	inactive
O=C(O)[C@H](O)[C@@H](O)[C@H](O[C@@H]1O[C@H](CO)[C@H](O)[C@H](O)[C@H]1O)[C@H](O)CO	inactive	inactive	inactive	inactive
Cc1cc(SC2=C(O)C[C@@](CCc3ccc(N)cc3)(C(C)C)OC2=O)c(C(C)(C)C)cc1CO	inactive	inactive	inactive	inactive
C[Si](C)(C)O[Si](C)(C)C	inactive	inactive	35.4 µM (active) and inactive	inactive
CCCC(C)CO (stereo not given)	inactive	inactive	inactive	inactive
C=C(C)[C@@H]1CC=C(C)CC1	inactive	inactive	inactive	inactive
O=C(OCc1ccccc1)c1ccccc1O	inactive	inactive	inactive	inactive
CC1(C)Cc2cccc(N)c2O1	inactive	inactive	inactive	inactive
O=C(O)Cn1cnnn1	inactive	inactive	inactive	inactive
Cc1scc2c1N(C(=O)CN1CCN(C)CC1)c1ccccc1NC2=O	inactive	inactive	inactive	inactive
COc1ccc(Cl)cc1C(=O)NCCc1ccc(S(=O)(=O)NC(=O)NC2CCCCC2)cc1	inactive	inactive	inactive	inactive
c1ccc2c(c1)-c1ccc3ccc4cccc5cc-2c1c3c45	inactive	inactive	inactive	inactive
Nc1ncn([C@H]2C[C@H](O)[C@@H](CO)O2)c(=O)n1	inactive	inactive	inactive	inactive
CC(=O)Nc1cccc(O)c1	inactive	inactive	inactive	inactive
O=C(Cl)c1ccccc1[N+](=O)[O-]	inactive	inactive	inactive	inactive

Structure (SMILES)	Potency [1]	Potency [2]	Potency [3]	Potency [4]
CCC(COC(=O)CCS)(COC(=O)CCS)COC(=O)CCS	inactive	inactive	inactive	inactive
CN(C)c1ccc(CCO)cc1	inactive	inactive	inactive	inactive
O=C(O)CCCCCCCC(=O)O	inactive	inactive	inactive	inactive
c1ccc(SSc2ccccc2)cc1	inactive	inactive	inactive	inactive
O=C(O)CCCC[C@@H]1SC[C@@H]2NC(=O)N[C@@H]21	inactive	inactive	inactive	inactive
CC1=Nc2ccc3ccccc3c2C1(C)C	inactive	inactive	inactive	inactive
CCN(Cc1ccccc1)c1ccccc1	inactive	inactive	inactive	inactive
C=C[Si]1(C)O[Si](C)(C=C)O[Si](C)(C=C)O[Si](C)(C=C)O1 (stereo not given)	inactive	inactive	inactive	inactive
Cc1ccc(C#N)cc1	inactive	inactive	inactive	inactive
CN1CCN(C(c2ccccc2)c2ccccc2)CC1	inactive	inactive	inactive	inactive
CC(C)C1=CC2=CC[C@@H]3[C@](C)(CCC[C@@]3(C)C(=O)O)[C@H]2CC1	inactive	inactive	inactive	inactive
Cc1cc(N)no1	inactive	inactive	inactive	inactive
COc1cc(C(C)(C)C)c(O)c(C(C)(C)C)c1	inactive	inactive	inactive	inactive
CC(=O)/C=C/C1=C(C)CCCC1(C)C	35.6 µM (active)	inactive	10.2 µM (active)	inactive
CC(=O)O[C@@]12CO[C@@H]1C[C@H](O)[C@@]1(C)C(=O)[C@H](O)C3=C(C)[C@@H](OC(=O)[C@H](O)[C@@H](NC(=O)OC(C)(C)C)c4ccccc4)C[C@@](O)([C@@H](OC(=O)c4ccccc4)[C@H]21)C3(C)C	inactive	inactive	inactive	inactive
C=Cc1ccccn1	inactive	inactive	inactive	inactive
C[C@]12CCC(=O)C=C1CC[C@@H]1[C@@H]2C(=O)C[C@@]2(C)[C@H]1CC[C@]2(O)C(=O)CO	inactive	inactive	inactive	inactive
CC(=O)Nc1ccc(OCC(O)CNC(C)C)cc1 (stereo not given)	inactive	inactive	inactive	inactive
CCCCCC[C@@H](O)C/C=C\CCCCCCCC(=O)OC	inactive	inactive	inactive	inactive
Cc1ccc(C(=O)O)o1	inactive	inactive	inactive	inactive

— PubChem BioAssay (Tox21)
